HCMV antiviral: human cytomegalovirus inhibition; activity change, negative = inhibition, % at 57.5 µM; 4.5% of 410,000 active; HFF cells, HCMV-luciferase reporter, 72 h; hits give low values; in the data active = activity change below about -60%; inconclusive = no clear call, values can overlap the other calls; inactive = above about -39%; also: % is scaled to controls: 0 for no effect and ±100 for the full control effect
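After 16 h attachment at 37C, HFF cells received test compound and HCMV-luciferase (1 PFU/cell); reporter luminescence read 72 h later, data normalized against buffer-only and known inhibitor Salinomycin.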
Shiga inhibitor: blocks Shiga toxin action in Vero cells. Vero cells, Shiga toxin protein synthesis inhibition reporter. inhibition, % at 38.7 µM. 9.2% of 290,000 active. AID 2315; in the data active = inhibition mostly above about 28%, no sharp cut-off; inactive = mostly below about 43%; also: 0% is about no effect
Pf growth 48h: P. falciparum growth inhibition at 48 hours (one generation); P. falciparum luciferase growth in erythrocytes, 48 h; 5.9% of 310,000 active; Potency, µM (doses to about 28.7 µM), for the others: top-dose activity change, negative = inhibition, usual class: inhibitors; also: potency is read from the fitted curve at half-maximal effect; % is scaled to controls: 0 for no effect and ±100 for the full control effect
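Firefly luciferase activity from engineered P. falciparum reports growth; inhibitors lower the luminescent signal. Cultures contained 2% hematocrit erythrocytes at 0.1% final parasitemia.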
Pf growth 96h: P. falciparum growth inhibition at 96 hours | P. falciparum luciferase reporter growth, 96 h | 6.9% of 320,000 active | Potency, µM (highest dose often 28.7 µM), for inactives: top-dose activity change, negative = inhibition, most hits filed as inhibitors; also: potency is read from the fitted curve at half-maximal effect; % is scaled to controls: 0 for no effect and ±100 for the full control effect
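Compounds incubated with erythrocytes infected by luciferase-expressing P. falciparum (2% hematocrit, 0.05% parasitemia final) for 96 hours, 37 C in 5% CO2. Growth inhibition scored as decreased luciferase luminescence.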
CHX counter: counter-screen for Shiga toxin inhibitors: cycloheximide protein synthesis inhibition | cell reporter, cycloheximide protein synthesis inhibition counterscreen | max response, % | 12% of 300,000 active; in the data active = max response mostly above about 13%, no sharp cut-off; inactive = mostly below about 14%; also: read at 38.3 µM for the half of the compounds with a filed dose; 0% is about no effect
* marks the source's active call; other numbers are inactive results; ? = inconclusive; . = no result shown. Most compounds without a hit are left out; they make up all but 20% or so of the library. Unless noted, calls follow the shape of the dose curve; as a rule, active = well fitted inhibition curve with a large enough effect; inconclusive = small, poorly fitted or top-dose-only effect, or another doubt; inactive = no such curve, though single readings can be large or run the other way.

SMILES	HCMV antiviral	Shiga inhibitor	Pf growth 48h	Pf growth 96h	CHX counter
COc1ccc(N2CCN(C(=O)CCC(=O)N3CCOc4ccc(Cl)cc43)CC2)cc1	-99*	-1	-10%	?	-3
COc1ccc(-c2csc3ncnc(N4CCN(S(=O)(=O)c5ccc(C(C)=O)cc5)CC4)c23)cc1	-21	.	1.7µM*	2.3µM*	.
COc1ccc(C2=CC(=O)C[C@H](c3ccc4c(c3)OCO4)C2)cc1	.	.	-16%	-5%	.
Cc1nc2ccc(C(=O)N(C)Cc3ccco3)cn2c1N(C)C(=O)CCc1ccccc1	-5	.	.	.	.
O=c1c2ccc(Cl)cc2nc(-c2ccc([N+](=O)[O-])cc2)n1O	-98*	28	0%	?	-8
OC(CNCc1ccco1)COc1ccccc1 (stereo not drawn)	-1	24	5%	-1%	2
CN(CCCNC(=O)CCC(=O)N1CCOc2ccc(Cl)cc21)Cc1ccccc1	?	-2	3%	15µM*	1
C(=N\NC1=Nc2cccc3cccc1c23)/c1ccccc1	180	43*	330%	323%	87*
CN1CCC(=O)N([C@H](CO)c2ccccc2)CC1	106	15	11%	54%	18*
COc1ccc(-c2noc(-c3cc(-c4ccc(F)cc4)n[nH]3)n2)cc1	-6	.	.	.	.
CCCn1cc(S(=O)(=O)c2ccc(OC)cc2)c(=O)c2cc(F)c(N3CCCCCC3)cc21	-16	.	.	.	.
Cc1ncc(CSSCc2cnc(C)c(O)c2CO)c(CO)c1O	-16	.	1%	11%	.
CN(CC(=O)Nc1ccc(F)cc1Cl)Cc1cccs1	-17	24	11%	20%	8
COc1ccccc1CNC(=O)CCSCc1cccc(Cl)c1	-20	-9	3%	1.2µM*	-3
CC(C)(C)NC(=O)CN1C(=O)NC(c2ccccc2)(c2ccccc2)C1=O	-81*	-7	?	3%	5
Cc1ccc(-c2csc(N(CCCN(C)C)C(=O)c3ccco3)n2)cc1	-13	24	-22%	11%	2
CC1(C)CC(=O)C2=C(C1)NC1=C(C(=O)c3ccccc31)C2c1ccc(O)cc1 (stereo not drawn)	5	-5	?	?	-2
CCCCN(CC)C(=O)Cn1nc(C)c2c(C)n(-c3ccccc3)nc2c1=O	-4	.	.	.	.
CCOc1ccc(C(=O)NC2CCCCCCC2)cc1	95	.	.	.	.
O=[N+]([O-])c1ccc(Cl)cc1CNc1ccc(F)c(F)c1	24	-8	3%	8.3µM*	-1
CCN(CCCNC(=O)CNC(=O)c1nn(-c2ccc(OC)cc2OC)c(=O)c2ccccc12)c1cccc(C)c1	-9	23	?	10%	-3
c1ccc(CNc2ncnc3nc[nH]c23)nc1	-18	4	11%	0%	0
Cc1ccc(C(C)C)c(OCc2ccc(C(=O)N/N=C/c3ccc(C(=O)O)cc3)cc2)c1	0	25	?	-5%	11*
Cc1ccc(C)c(NC2=C(c3ccc(C(F)(F)F)cc3)C(=O)c3ccccc32)c1	-9	.	.	.	.
COc1cc(Cl)ccc1OCc1cc(C(=O)N(C)CC2CCCCO2)no1 (stereo not drawn)	34	88*	14%	?	40*
SMILES	HCMV antiviral	Shiga inhibitor	Pf growth 48h	Pf growth 96h	CHX counter
O=C(Nc1ccc(F)cc1)C(=O)C1C(=O)Nc2ccccc21 (stereo not drawn)	50	55*	21%	33%	14
CCCCOc1ccc(/C=C/C(=O)NC2=Nc3ccccc3NC(C)=C2C(=O)OCC)cc1OC	70	19	?	10µM*	15
COc1ccc(Cl)cc1NC(=O)CN1CCC(NC(=O)C2CC2)CC1	-77*	5	?	22%	1
CN1CCC(N(C)C(=O)CCc2nc3ccccc3n2-c2ccccc2)CC1	-26	-7	-13%	?	-3
COc1ccc(NC2=NCCCCC2)cc1	11	-6	18%	-9%	-4
CC(OC(=O)c1cc2c(s1)CCCCC2)C(=O)NC(N)=O (stereo not drawn)	-33	35	25%	71%	23*
COc1ccc(-c2cc3c(nn2)-c2ccccc2C3=O)cc1	-16	-25	19%	1.9µM*	-4
Cc1nnc(SCC(=O)N2c3ccccc3C(C)(c3ccccc3)CC2(C)C)s1 (stereo not drawn)	-62*	-7	10µM*	12µM*	-2
COc1ccc(-c2cn(CC3CCCCC3)nn2)cc1	44	17*	60%	202%	16*
Clc1c(CSc2nc3ccccc3o2)nc2sccn12	33	152*	72%	0%	30*
CN1C(=S)SC(/[N+]([O-])=C/c2cccnc2)C1(C)C (stereo not drawn)	5	-9	12%	3.7µM*	-2
O=C(c1cc(COc2cccc(C(F)(F)F)c2)on1)N1CCC(c2ccccc2)CC1	-40	3	5%	?	8
COc1ccc(S(=O)(=O)N[C@@H](Cc2ccccc2)C(=O)N2CC[C@@]3(O)CCCC[C@H]3C2)cc1	6	4	-21%	.	-5
CCn1c(=O)c2sccc2n2c(CCC(=O)NCc3ccc(Cl)cc3)nnc12	-15	.	.	.	.
COC(=O)c1ccccc1S(=O)(=O)NNC(=O)c1ccccc1-n1cccc1	9	-8	-22%	?	1
O=C(Nc1nc2c(ccc3ccccc32)s1)c1cc([N+](=O)[O-])ccc1N1CCOCC1	.	73*	?	?	45*
CCc1sc(C(=O)NCCCN2CCCC2=O)cc1Br	-3	.	.	.	.
CCOC(=O)c1ccc(NC2SC(=O)N(Cc3cccc(C(=O)O)c3)C2=O)cc1 (stereo not drawn)	35	.	.	.	.
COc1ccc(-c2nc(-c3ccc(Br)cc3)no2)c(OC)c1	138	197*	203%	?	39*
COc1cccc(/C=N/NC(=O)CSc2ccccc2C)c1O	62	37*	?	0%	17
Cc1ccccc1CSc1ccc2nnc(-c3ccccn3)n2n1	1	19	?	?	1
Brc1ccc(CSc2nccn2-c2ccccc2)cc1	-73*	29	0%	?	2
CN(C)C(CNC(=O)c1ccc(C(F)(F)F)cc1)c1ccco1 (stereo not drawn)	33	17	17%	35%	17*
COc1ccc(S(=O)(=O)N2CCOCC2)cc1NC(=O)c1ccc(Cl)cc1	5	.	-12%	8.3µM*	.
CSCC[C@H](N)C(=O)N[C@@H](CCC(=O)O)C(=O)N[C@H](C(=O)NCC(=O)N[C@@H](Cc1c[nH]c2ccccc12)C(=O)N[C@@H](Cc1ccc(O)cc1)C(=O)N[C@@H](CCCNC(=N)N)C(=O)N[C@@H](CO)C(=O)N1CCC[C@H]1C(=O)N[C@@H](Cc1ccccc1)C(=O)N[C@@H](CO)C(=O)N[C@@H](CCCNC(=N)N)C(=O)N[C@H](C(=O)N[C@H](C(=O)N[C@@H](Cc1cnc[nH]1)C(=O)N[C@@H](CC(C)C)C(=O)N[C@@H](Cc1ccc(O)cc1)C(=O)N[C@@H](CCCNC(=N)N)C(=O)N[C@@H](CC(N)=O)C(=O)NCC(=O)N[C@@H](CCCCN)C(=O)O)C(C)C)C(C)C)C(C)C	.	-4	.	.	-4
SMILES	HCMV antiviral	Shiga inhibitor	Pf growth 48h	Pf growth 96h	CHX counter
Cc1[nH]c2c(C)cccc2c1CCNC(=O)c1ccc2c(c1[N+](=O)[O-])C(=O)c1ccccc1C2=O	?	29	12µM*	?	2
Cc1ccc(Cn2ncc(Cl)c(Cl)c2=O)cc1	-10	38	-2%	?	11
CCC(=O)N1CCc2cc(-c3csc(NC(=O)c4ccco4)n3)ccc21	43	55	?	25%	28*
CC(NC(=O)Cn1c(-c2cccs2)cc2cc(F)ccc21)c1ccccc1 (stereo not drawn)	-37	.	.	.	.
Cc1c(C(=O)OC2CCC(C)CC2)[nH]c2c1C(=O)CC(c1ccc(N(C)C)cc1)C2 (stereo not drawn)	-3	.	.	.	.
O=C(Nc1ccccc1C(=O)N1CCCCC1)c1cccc(S(=O)(=O)N2CCOCC2)c1	-6	-8	-15%	35%	2
COC(=O)c1c(NC(=O)C(Cl)Cl)sc2c1C(C(=O)OC)CC2 (stereo not drawn)	-62*	-14	-1%	-24%	-1
c1ccc(-c2noc(CSc3nc4ccccc4o3)n2)cc1	-11	56	10%	74%	17

Compound activity from PubChem BioAssay.
